According to PubChem BioAssay (NCI):
About 83,000 compounds went through this panel and 20% of them were active in at least one assay; those are over-represented in the sample as a whole.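 A percent growth of 40 corresponds to 60% growth inhibition; 0 means no net growth; -100 means all cells died. Active threshold: below 10.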 The source made the active and inactive calls.

The compounds below were run on HL-60(TB) leukemia (assay: NCI-60 one-dose screen, 48 h (100 = growth as untreated, 0 = no growth, -100 = all killed)). Conditions: 10 µM unless noted.
With `N#Cc1ccc(-n2cnc(NC(=O)[C@H]3CCN(C#N)C3)c2)cc1` the growth was -20.8% (active).
`CC(=O)Nc1nc(C)c(C(=O)NNC(=O)Nc2ccccc2)s1` was tested, and the growth was 108% (inactive).
With `CN(C)CCOc1ccc2c(c1)C(=O)/C(=C\c1ncc([N+](=O)[O-])n1C)C2` the growth was -51.8% (active).
For `COC(=O)C(Cc1ccccc1)n1cc(COc2nc(Cl)nc(Nc3ccc(Cl)cc3)n2)nn1` (stereo not given), the growth was 72.2% (inactive).
`CN(C)CCCCNc1ccc(NCCCCN(C)C)c2c1C(=O)c1c(O)ccc(O)c1C2=O` was tested, and the growth was 24.6% (inactive).
`c1ccc(CP(Cc2ccccc2)c2ccccc2)cc1` was tested, and the growth was 84.2% (inactive).
`O=C(Nc1ccc(Nc2ncccn2)cc1)NC1C=c2ccccc2=CC1` (stereo not given) was tested, and the growth was 74.1% (inactive).
With `C=CCN=c1sc(-c2ccc3ccccc3c2)cn1NC(=O)c1cc2ccc1CCc1ccc(cc1)CC2` the growth was 49.2% (inactive).
With `C=CCN(CC#N)CC=C` the growth was 106% (inactive).
In the case of `COC(=O)[C@@H]1CCCN1C(=O)[C@@H]1CCCN1C(=O)[C@H](Cc1ccccc1)NC(=S)Nc1cc(C(F)(F)F)cc(C(F)(F)F)c1`, the growth is reported as 55.7% (inactive).
In the case of `COc1ccccc1CNCCCN1C(=O)c2ccc3c4c(ccc(c24)C1=O)C(=O)N(CCCNCCCN)C3=O`, the growth is reported as -42.3% (active).
With `Cc1cc(C)c(C#N)c(Sc2nc(C)c([N+](=O)[O-])c(C)c2C#N)n1` the growth was 66.2% (inactive).
For `O=C1NC(=Nc2ccc(O)cc2)S/C1=C\c1cccs1`, the growth was -4.12% (active).
In the case of `CC/C(=N\Nc1nc2ccccc2n1C)c1ccccn1`, the growth is reported as -29.4% (active).
With `COc1ccc(C2=NN(C(=O)c3cc(OC)c(OC)c(OC)c3)C(c3ccc(C#N)cc3)C2)cc1OC` (stereo not given) the growth was 4.24% (active).
With `COc1cnc2c(c1)C(=O)c1c-2n(CCCn2ccnc2)c(=O)c2cc(F)ccc12` the growth was -44.5% (active).
For `CCN(C(=O)N1CCN(c2cc3c(cc2F)c(=O)c(C(=O)O)cn3C2CC2)CC1)c1nc(-c2ccc(C)cc2)cs1`, the growth was 7.49% (active).
With `C/C(=N\Nc1ccc(Cl)cn1)c1ccccn1` the growth was -27.4% (active).
For `CSCc1ncc(-c2ccc(C(F)(F)F)cc2)c(NC2CCCCCC2)n1`, the growth was 20.7% [25 µM] (inactive).
`CN1CCN(CCCOc2ccc3ncnc(Nc4ccc(OCc5cccc(F)c5)c(Cl)c4)c3c2)CC1` was tested, and the growth was -42.3% (active).
With `CC(=O)CCC(=O)OCc1cc(=O)c(O)co1` the growth was 95% (inactive).
With `Cc1cccc(C)c1NC(=O)CSC(=S)N1CCN(CCOCCO)CC1` the growth was 88.7% (inactive).
With `C#CCOC(=O)C(N)CSSCC(N)C(=O)O` (stereo not given) the growth was 120% (inactive).
With `O=C1C=C(O)c2ccccc2C1=O.[Ag]` the growth was 96% (inactive).
With `O=C1NCCN1/N=C/c1c(Cl)n(Cc2ccc(Cl)cc2)c2ccccc12` the growth was 74.4% (inactive).
In the case of `Cn1c2c(c3ccc(Cl)c(Cl)c31)C(C#N)C1(CCNCC1)NC2=O` (stereo not given), the growth is reported as 4.92% (active).
In the case of `C[C@@H]1NC(=O)[C@H](Cc2ccccc2)N(Cc2cccnc2)C1=O`, the growth is reported as 103% (inactive).
For `CCN1C(=O)N(CC)C2C1NN=c1s/c(=C\c3ccccc3)c(=O)n12` (stereo not given), the growth was -45.3% (active).
`CC(C)(C)[Si](C)(C)OCC1OC(n2cnc3c(N)ncnc32)CC1OS(C)(=O)=O` (stereo not given) was tested, and the growth was 104% (inactive).
In the case of `COc1cc(C2Cc3ncccc3-c3[nH]c(=O)c4cccnc4c32)cc(OC)c1OC` (stereo not given), the growth is reported as -2.08% (active).
For `Cc1ccc(C(=O)Nc2cccc(C#Cc3cccc4[nH]nc(N)c34)c2)cc1C(F)(F)F`, the growth was 19.2% (inactive).
With `O=C(Nc1cccc(-n2cc(-c3ccncc3)c(-c3ccc(Cl)c(O)c3)n2)c1)Nc1ccc(Cl)c(C(F)(F)F)c1` the growth was -11.2% (active).
For `CN(C)CCN1C(=O)c2cccc3cc(N)cc(c23)C1=O`, the growth was 1.68% (active).
With `CC1=C(NCCN2CCCC2)C(=O)c2c(OCc3cccc(Cl)c3)cccc2C1=O` the growth was 94.1% (inactive).
`CCOc1cccc(/C=N/NC(=O)Cc2ccc(Nc3ccnc(C(F)(F)F)c3)cc2)c1O` was tested, and the growth was 73.1% (inactive).
`COC(=O)c1ccc2[nH]c(O)c(C(=Nc3ccc(N(C)C(=O)CN4CCN(C)CC4)cc3)c3ccc(OC)cc3)c2c1` was tested, and the growth was -13.8% (active).
In the case of `COCn1c(C(=O)OC)cc2oc(/C=C3/SC(=S)N(N)C3=O)cc21`, the growth is reported as 76.9% (inactive).
For `CCN1CCCC(Nc2cc(C)nc(/N=C(/N)Nc3ccc(Cl)c(Cl)c3)n2)C1` (stereo not given), the growth was -42.7% (active).
For `Cc1c2c(cc[n+]1Cc1ccccc1)c1ccc(OCc3ccccc3)cc1n2Cc1ccccc1`, the growth was -54.1% (active).
With `N#CC1=C(NC=O)Oc2c(ccc3ccccc23)C1c1ccccc1` (stereo not given) the growth was 18.1% (inactive).
